# NCOA2 inhibitor = human SRC2 (NCOA2) inhibition; Q15596; HEK293 GAL4-SRC2 luciferase reporter, luminescence; inhibition, % at 9 µM; 370,000 compounds, 0.17% hits; AID 651957;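 active = inhibition above the mean inhibition of all tested compounds plus 3 SD, set per campaign, cut at about 52% in these data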
# SRC3 inh = inhibitors of human steroid receptor coactivator 3 (SRC3). Q9Y6Q9. HEK293 GAL4-SRC3 luciferase reporter, luminescence. inhibition, % at 3.6 µM. 360,000 compounds, 0.17% hits. AID 588352;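 active = inhibition above a per-campaign cutoff, the mean of all compounds plus 3 SD, cut at about 60% in these data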;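 also: higher means less SRC3-driven luciferase light from the GAL4 reporter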
# LGR2 inh = Drosophila LGR2 receptor signaling inhibition | HEK293 LGR2, CRE-luciferase, bursicon-stimulated, 4 h | inhibition, % at 9.99 µM | 380,000 compounds, 0.35% hits | AID 720647;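 active = drop in luminescence signal, shown as inhibition above about 50% in the replicate tests, limit read from the data, passing the limit was not always enough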;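 also: agonist challenge used bursicon conditioned medium at about half maximal strength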
# SRC1 inh = inhibits human SRC1 coactivator; Q15788; HEK293 GAL4-SRC1 luciferase reporter, luminescence; inhibition, % at 3.6 µM; 360,000 compounds, 0.12% hits; AID 588354;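 active = inhibition above the campaign mean plus 3 SD, with each screening campaign given its own cutoff, cut at about 60% in these data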
# NR5A2 inv ag = suppresses constitutive activity of human LRH-1; inhibition, % at 3.6 µM; O00482; 360,000 compounds, 0.13% hits; AID 602396; HEK293T StAR-luciferase reporter, LRH-1 transfected, 24 h;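 active = inhibition above the mean inhibition of all tested compounds plus 3 SD, cut at about 73% in these data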
# Numbers stand for hits; 0 = inactive; ? = inconclusive; - = no result given. Only some compounds are listed: those with a hit (about 0.45% of all), similar ones and a draw of the others.
SMILES,NCOA2 inhibitor,SRC3 inh,LGR2 inh,SRC1 inh,NR5A2 inv ag
CC(=NNc1nc2ccccc2o1)c1cc2ccccc2cn1,0,70,0,65,0
Cc1cc(-c2csc3ncnc(N4CCN(C)CC4)c23)cc(C)c1C,0,0,0,0,0
COc1ccc2c(c1)c(/C=N/Nc1nc3ccccc3[nH]1)c(C)n2C,0,0,59,0,0
Cc1cc(C(=O)N2CCN(c3ccccn3)CC2)no1,0,89,-,0,0
CC(C)(C)c1ccc(C(=O)Nc2ccc(CC(=O)O)cc2)o1,87,0,0,0,0
COc1cccc(NC(=O)N2[C@@H]3CNC[C@H]2C3c2ccc(/C=C/c3ccccc3)cc2)c1 (stereo partly specified),-,-,0,-,-
N=c1c2c(n(Cc3ccc(Cl)cc3)c3c1CCC3)CCC2,0,70,0,0,92
NC(=O)c1sc2nc3c(c(-c4cccnc4)c2c1N)CCC3,0,0,-,0,0
CC(C)CN=C(NS(=O)(=O)c1ccccc1)C(Cl)(Cl)Cl,0,0,94,0,0
COc1ccccc1C#Cc1ccc2c(c1)[C@H]1[C@H](CCN1S(=O)(=O)c1cccc(C)c1)[C@@H](CO)N2,-,-,0,-,-
COc1ccc(-c2csc(NC(=O)C3CCN(c4ncnc5sc(C)c(C)c45)CC3)n2)cc1OC,0,0,0,79,0
O=C1c2ccccc2-c2nnc(-c3ccc(O)cc3)cc21,0,0,0,0,0
CSC1SCC2C(=O)N(C)C(C(C)C)C(=O)OCC(NC(=O)c3cnc4ccccc4n3)C(=O)NC(C)C(=O)N(C)C1C(=O)N(C)C(C(C)C)C(=O)OCC(NC(=O)c1cnc3ccccc3n1)C(=O)NC(C)C(=O)N2C (stereo unspecified),66,86,99,85,96
O=C(c1ccc2c(c1)OCO2)N1CC2(C1)[C@@H](c1ccccc1)[C@@H](CO)N2C(=O)C1CCCC1,-,-,0,-,-
O=C(O)CCSc1ncnc2sc(-c3ccccc3)cc12,81,0,0,0,0
CCOc1ccc(-c2ccc(SC)nn2)cc1,0,0,99,0,0
Cn1c(C(=O)N2CCN(c3ccc(Cl)cc3)CC2)cc2c(=O)[nH]c3ccccc3c21,0,0,-,0,0
COc1ccc(C#Cc2ccc3c(c2)[C@H]2[C@H](CCN2Cc2ccncc2)[C@@H](CO)N3)cc1,-,-,0,-,-
COc1ccc2c(=O)c(-c3ccc4c(c3)OCO4)coc2c1,0,0,69,0,0
Cc1ccc(N(C(=O)CCl)C(C(=O)NC2CCCCC2)c2cccnc2)cc1C (stereo unspecified),63,-,0,-,-
CC(=O)OCCCNc1cc(Sc2ccc(C)cc2)c2nonc2c1[N+](=O)[O-],0,0,51,0,0
O=C(NCCc1ccccc1)c1ccc2c(c1)OCO2,0,0,79,0,0
CCNC(=O)C[C@@H]1CC[C@@H]2[C@H](COc3ccc(NC(=O)c4ccccc4Cl)cc3C(=O)N2C)O1,-,-,0,-,-
O=C(C[C@H]1CC[C@H]2[C@@H](COC[C@H](O)CN2C(=O)Nc2ccc(C(F)(F)F)cc2)O1)NC1Cc2ccccc2C1,-,-,0,-,-
Nc1ncnc(N2CCc3ccccc32)c1[N+](=O)[O-],0,65,0,73,0
SMILES,NCOA2 inhibitor,SRC3 inh,LGR2 inh,SRC1 inh,NR5A2 inv ag
Nc1nc(-c2ccccc2)c(-c2ccccc2)o1,0,0,0,0,0
O=C(O)c1ccc(COc2ccc(CO)cc2Cl)cc1,0,0,-,0,0
O=S(=O)(Cc1ccccc1)NCC[C@@H]1CC[C@@H](NS(=O)(=O)c2ccc(F)cc2)[C@H](CO)O1,-,-,0,-,-
CC(=O)Nc1cc2ccccc2oc1=O,0,0,0,0,0
O=C(/C=C/Nc1ccc(Br)cc1F)c1ccco1,0,0,89,0,0
N#Cc1c(NC(=O)CSc2ncn[nH]2)sc2c1CCCCC2,84,0,0,0,0
O=C(O)c1ccc(NC2=C/C(=N/S(=O)(=O)c3cccs3)c3ccccc3C2=O)cc1,0,0,?,0,0
COc1ccc(OCc2cccc(C(=O)O)c2)cc1,0,0,-,0,0
COc1ccc(NC(=O)N(C)C[C@H]2Oc3ccc(NC(=O)CCCCCC(=O)Nc4ccccc4N)cc3C(=O)N([C@@H](C)CO)C[C@@H]2C)cc1,-,-,0,-,-
COc1ccccc1CCn1cnc(-c2ccccc2)c1CC(C)C,0,-,52,-,-
COc1ccccc1C#Cc1ccc([C@H]2[C@H](C#N)N(C(=O)C3CCCCC3)[C@H]2CO)cc1,-,-,83,-,-
CC(=O)N(c1ccccc1)C1CCCC1,0,0,0,0,0
CCOc1ccc(C(=O)NCCc2ccccc2)cc1,0,0,78,0,0
C[C@H]1CN([C@@H](C)CO)C(=O)c2cccc(NC(=O)Nc3ccc4c(c3)OCO4)c2O[C@@H]1CN(C)Cc1ccc(C(=O)Nc2ccccc2N)cc1,-,-,0,-,-
Cc1nnc(-c2ccccc2)c(=O)n1/N=C/c1c(O)ccc2ccccc12,0,74,-,0,0
CCCCCN1C=CC(=C2C(=O)c3ccccc3C2=O)C=C1,83,0,104,0,0
CC(C)NC(=O)N1CC2(C1)[C@@H](c1ccccc1)[C@H](CO)N2C(=O)C1CC1,-,-,0,-,-
O=C(/C(=C\c1ccccc1)c1nc2ccccc2[nH]1)c1ccc(Cl)cc1,0,0,0,0,0
Nc1ccc2c(c1)C(=O)c1ccccc1-2,0,0,0,0,0
C[C@@H]1CN([C@@H](C)CO)C(=O)c2cccc(NS(C)(=O)=O)c2O[C@@H]1CN(C)Cc1ccc(Oc2ccccc2)cc1,-,-,0,-,-
CN(C)CCNC(=O)c1cccc2nc3c(ccc4ccccc43)nc12,0,0,0,66,0
O=C(O)c1ccc(N/N=C/c2ccncc2)cc1,0,0,0,0,0
COc1ccccc1CCn1cnc(-c2ccc(F)cc2)c1CC(C)C,0,-,0,-,-
COc1ccc2c3c([nH]c2c1)[C@H](CO)N(Cc1ccc(F)cc1)CC31CN(Cc2ccccn2)C1,-,-,0,-,-
O=C(N/N=C/c1ccco1)C1CC1c1ccccc1 (stereo unspecified),0,0,0,0,0
SMILES,NCOA2 inhibitor,SRC3 inh,LGR2 inh,SRC1 inh,NR5A2 inv ag
CN(C)CCCNc1c2ccccc2nc2ccccc12,0,0,92,0,0
O=C(c1ccncc1)N1CC2(C1)[C@H](c1ccccc1)[C@@H](CO)N2CC1CCOCC1,-,-,0,-,-
N#C[C@@H]1[C@H](c2ccc(C#Cc3ccccc3F)cc2)[C@@H](CO)N1C(=O)C1CCCC1,-,-,66,-,-
COc1ccc(-c2nc3c(C(=O)NCCN(C)C)cccc3c3ccccc23)cc1,0,0,-,0,0
O=C1C(Nc2ccc(O)cc2)=C/C(=N/S(=O)(=O)c2cccs2)c2ccccc21,71,90,100,88,86
COc1cccc(C#Cc2ccc([C@@H]3[C@@H](CO)N(C(=O)C4CCC4)[C@H]3C#N)cc2)c1,-,-,100,-,-
COc1ccc(OCC(=O)N2CCN(c3nnc(-c4ccc(C)cc4)c4ccccc34)CC2)cc1,0,0,59,0,0
CN(C)c1ccc2c(c1)[C@H]1C[C@@H](CC(=O)N3CCCCC3)O[C@@H](CO)[C@H]1O2,-,-,0,-,-
Cc1cc(C(=O)Nc2ccccc2)c(C)o1,0,0,-,0,0
CC[C@@H]1CCC[C@@H](O)[C@@H](C)C(=O)O[C@H](C)[C@@H](C)C/C=C(C)/C(OC)=C\C(=O)N(C)C([C@@H](C)CC)C(=O)N(C)[C@@H](C(C)C)C(=O)N(C)[C@@H](COC)C(=O)N2CCC[C@H]2C(=O)N(C)[C@@H](C(C)C)C(=O)N2CCC[C@H]2C(=O)O1 (stereo partly specified),0,84,0,78,98
CCOc1ccc(N=Cc2c(C)[nH]n(-c3nc4ccccc4[nH]3)c2=O)cc1,0,0,63,0,0
